Source: PubChem
Rows were chosen to be rich in hits. Some 6.9% of all compounds tested hit in one or more screens of this group.
MPTP block: inhibitors of mitochondrial permeability transition pore; hit rate 1.4% among 360,000; inhibition, % at 10 µM; isolated mouse mitochondria, Ca2+ swelling absorbance, 30 min; AID 602449;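 active means inhibition of 50% or more, scaled per plate between neutral and stimulator controls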;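 further: 0% = DMSO wells given calcium and 100% = 1 mM EGTA wells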
CSC inhib: blocks cancer stem cells; cancer stem cell-like cells viability, luminescence; inhibition, % at 7.5 µM; hit rate 1.1% among 300,000; in the data active means inhibition above about 75%; tested in HMLE shEcad cells
Mdm2-MdmX inh: human Mdm2/MdmX binding inhibition. O15151+Q00987. SaOS-2 split-luciferase Mdm2/MdmX complementation, luminescence. inhibition, % at 8 µM. hit rate 3% among 330,000;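 active means inhibition of at least 50% at 8 µM in the primary screen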
SKKanGAS inh: blocks kanamycin growth of S. pyogenes SKKanGAS strain; BacTiter-Glo, 6 h; inhibition, % at 7.5 µM; hit rate 1.3% among 300,000; AID 1662;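 active means mean replicate score, as percent of positive control median, at least 50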;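 further: strain carries kanamycin resistance gene driven by streptokinase promoter and grows in 40 µg/ml kanamycin; loss of luminescence reflects streptokinase promoter inhibition or plain growth inhibition; 0% = median of DMSO wells and 100% = positive control at its reference dose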
NR3A LBD binder: modulates the human NR3A ligand-binding domain; NR3A LBD differential scanning fluorimetry, Tm shift; 0% = protein alone, 100% = glycine-bound protein; Tm shift relative to glycine control, % at 25 µM; hit rate 2.5% among 340,000;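 active means melting temperature shift of at least 10% of the positive control shift, at one fixed dose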
Beta cell apopt: blocks beta cell apoptosis; protection from apoptosis, % (test concentration not listed); INS-1E cytokine-induced death, ATP luminescence, 48 h; percent of positive-control rescue, neutral wells zero; hit rate 0.8% among 300,000;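 active means Every replicate reaches about 75%, or at least half do and their mean reaches it too, limit read from the data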;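 further: 0% = cytokine-treated negative control wells and 100% = positive control rescue; higher means more ATP so stronger rescue from cytokine killing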
MPTP counter: mitochondrial membrane potential, counter-screen | hit rate 78% among 5,000 | shares compounds with MPTP block | isolated mitochondria, Rhodamine 123 fluorescence | AID 624504 | inhibition, % at 10 µM; in the data active means inhibition above about 22%;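 further: 0% = DMSO vehicle and 100% = positive control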
MPTP swell DR: MPTP inhibition, dose response swelling confirmation. hit rate 58% among 780. isolated mitochondria swelling, absorbance. shares compounds with MPTP block. IC50, µM. AID 651561; in the data active means IC50 below about 20 µM
MPTP counter DR: active in counter-screen for permeability transition pore inhibitors. isolated mitochondria counterscreen, fluorescence read-out. hit rate 49% among 780. IC50, µM. shares compounds with MPTP block. AID 651564; in the data active means IC50 below about 80 µM
* = called active by the depositor.

What do the screens show for `O=C(Nc1ccc([N+](=O)[O-])cc1)Nc1ccc(OC(F)F)c(Cl)c1`?
MPTP block: 97.9*; CSC inhib: 103.1*; NR3A LBD binder: 14.8*; Beta cell apopt: 132.0*; MPTP counter: 47.0*

Results for O=C(O)COn1c(-c2ccccc2)nc2ccc([N+](=O)[O-])cc21 ?
MPTP block: 19.9; CSC inhib: 2.6; Mdm2-MdmX inh: -84.2; SKKanGAS inh: 2.5; NR3A LBD binder: 2.8; Beta cell apopt: 9.5

What do the screens show for `Cc1ccc2nc(C(Cl)(Cl)Cl)nc(N/N=C/c3ccc([N+](=O)[O-])cc3)c2c1`?
MPTP block: 94.4*; NR3A LBD binder: -0.9; MPTP counter: 9.5; MPTP swell DR: inactive; MPTP counter DR: 11.4*

Results for Cc1ncc([N+](=O)[O-])n1CC(=O)Nc1ccc(OC(F)(F)Cl)cc1 ?
MPTP block: -1.0; CSC inhib: -10.5; Mdm2-MdmX inh: -10.3; SKKanGAS inh: 2.4; NR3A LBD binder: 0.0; Beta cell apopt: 5.7

Results for CCOc1ccc(NC(=O)CC2S/C(=N/N=C3CCCCCC3)NC2=O)cc1 (centres undefined) ?
MPTP block: 0.0; CSC inhib: -5.0; Mdm2-MdmX inh: 14.3; SKKanGAS inh: -0.2; NR3A LBD binder: -2.0; Beta cell apopt: -3.3

What do the screens show for `Cc1c(CC(Cl)(Cl)Cl)c2c(n1O)CC(C)(C)CC2=O`?
MPTP block: 72.3*; CSC inhib: -2.4; Mdm2-MdmX inh: -3.8; SKKanGAS inh: 2.2; NR3A LBD binder: -4.3; Beta cell apopt: 3.4; MPTP counter: 46.6*

What do the screens show for `CN(CC(=O)Nc1ccc(Cl)cc1)c1ccc(S(=O)(=O)N2CCCCC2)cc1[N+](=O)[O-]`?
MPTP block: 82.4*; CSC inhib: 27.3; Mdm2-MdmX inh: 28.0; SKKanGAS inh: 7.4; NR3A LBD binder: 10.8*; Beta cell apopt: -0.1; MPTP counter: 66.6*

What do the screens show for `Cc1nnc(NC(=O)CCC(=O)N2CCN(S(=O)(=O)c3cc([N+](=O)[O-])ccc3C)CC2)s1`?
MPTP block: -0.7; CSC inhib: -0.4; Mdm2-MdmX inh: -8.7; NR3A LBD binder: 0.4; Beta cell apopt: 1.7

Results for C1=C(CCNc2ncnc3c2[nH]c2ccccc23)CCCC1 ?
MPTP block: 103.6*; CSC inhib: 77.3*; NR3A LBD binder: 1.0; Beta cell apopt: 129.9*; MPTP counter: 82.9*

Results for Cc1ccc(-c2nc(CC(=O)Nc3cccc(S(=O)(=O)NC4=NCCC4)c3)cs2)cc1 ?
MPTP block: 0.1; CSC inhib: 4.7; Mdm2-MdmX inh: 8.8; NR3A LBD binder: 2.3; Beta cell apopt: -4.9

How did Cc1cccc2c1-c1sc(C(=O)Nc3cccc([N+](=O)[O-])c3C)cc1CO2 do in these assays?
MPTP block: 75.2*; CSC inhib: 37.4; Mdm2-MdmX inh: 16.6; SKKanGAS inh: 18.3; NR3A LBD binder: 5.2; Beta cell apopt: 13.2; MPTP counter: 67.7*

What do the screens show for `CC(=O)Nc1ccc(NC(=O)Cn2nc(C(=O)Nc3ccc(C)cc3)ccc2=O)cc1`?
MPTP block: -2.1; CSC inhib: -8.2; Mdm2-MdmX inh: 18.4; SKKanGAS inh: 5.1; NR3A LBD binder: 1.2; Beta cell apopt: -5.7

Results for O=C(CSc1ncnc2c1cnn2-c1ccccc1)Nc1ccccc1 ?
MPTP block: 79.7*; CSC inhib: 17.4; Mdm2-MdmX inh: 17.6; SKKanGAS inh: -7.9; NR3A LBD binder: -1.1; Beta cell apopt: 2.2; MPTP counter: 42.8*

Results for CCOC(=O)c1[nH]c2ccc(F)cc2c1NC(=O)c1cc(OC)c(OC)c(OC)c1 ?
MPTP block: -0.7; CSC inhib: 7.4; Mdm2-MdmX inh: 12.7; SKKanGAS inh: 3.3; NR3A LBD binder: -7.0; Beta cell apopt: 15.8

What do the screens show for `Cn1cc(Br)c(-c2cccc(NC(=O)CCC(=O)O)c2)n1`?
MPTP block: 0.2; CSC inhib: -5.1; Mdm2-MdmX inh: 13.7; SKKanGAS inh: -3.7; NR3A LBD binder: 0.5; Beta cell apopt: -4.2

What do the screens show for `CCCCc1ccc(NC(=O)Cn2c(=O)c(N3CCCCC3)c(N)n(C)c2=O)cc1`?
MPTP block: -0.5; CSC inhib: -11.1; Mdm2-MdmX inh: 15.2; NR3A LBD binder: 3.0; Beta cell apopt: 5.6

How did Cc1onc(-c2c(Cl)cccc2Cl)c1C(=O)N1C(C)CCCC1C (centres undefined) do in these assays?
MPTP block: -0.3; CSC inhib: 12.3; Mdm2-MdmX inh: 23.2; SKKanGAS inh: -6.6; NR3A LBD binder: -0.9; Beta cell apopt: -0.3

What do the screens show for `c1ccc2nc3c(nc2c1)[nH]c1ccccc13`?
MPTP block: -0.6; CSC inhib: -1.2; Mdm2-MdmX inh: -191.3; SKKanGAS inh: -1.1; NR3A LBD binder: -29.4

What do the screens show for `CN1CCN(C(=S)NC(=O)c2ccco2)CC1`?
MPTP block: 0.0; CSC inhib: -1.0; Mdm2-MdmX inh: 20.9; SKKanGAS inh: -0.1; NR3A LBD binder: -0.9; Beta cell apopt: -10.4

How did CCCCOc1ccc(CSCCN=C(N)N)cc1 do in these assays?
MPTP block: 72.5*; Mdm2-MdmX inh: 2.2; SKKanGAS inh: 10.5; NR3A LBD binder: -0.8; MPTP counter: 5.5; MPTP swell DR: 4.35*; MPTP counter DR: 24.3*

How did CC(C)CC(=O)Nc1ncc([N+](=O)[O-])s1 do in these assays?
MPTP block: 66.9*; CSC inhib: 1.1; Mdm2-MdmX inh: -34.3; SKKanGAS inh: 5.2; NR3A LBD binder: 0.2; Beta cell apopt: 3.6; MPTP counter: 56.0*

How did COc1ccccc1NS(=O)(=O)c1cccc(C(=O)NC2CCN(Cc3ccccc3)CC2)c1 do in these assays?
MPTP block: 80.5*; CSC inhib: -2.5; Mdm2-MdmX inh: 25.6; SKKanGAS inh: -2.2; Beta cell apopt: 59.5; MPTP counter: 87.0*

What do the screens show for `Cc1cc(NC(=O)CCSc2ccccc2)ccc1Br`?
MPTP block: 96.7*; CSC inhib: 25.5; Mdm2-MdmX inh: -116.1; SKKanGAS inh: 4.2; NR3A LBD binder: 9.0; Beta cell apopt: -2.6; MPTP counter: 84.0*
